Bioassay records: PubChem, National Center for Advancing Translational Sciences (NCATS)
Shown are actives, neighbours in structure and some others; about 12% of the full set was active somewhere.
PI5P4K alpha inh – blocks human PI5P4K alpha kinase activity. max response, %. P48426. PI5P4Kalpha enzyme, ADP-Glo luminescence, 60 min; stronger effect = lower value. hit rate 1.2% among 330,000; active means max response of -50% or lower; inconclusive means between -30% and -50%; inactive means -30% or higher; further: value at the top dose of about 77 µM; on the % scale 0 is the no-effect control and ±100 the full control effect
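Controls without substrate or without enzyme flank wells where PI5P4Kalpha converts substrate using 5 microM ATP (final). Incubation lasts 60 minutes at room temperature; ADP formed is read by ADP-Glo luminescence.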
BAZ2B inh – inhibitors of human BAZ2B bromodomain | AlphaScreen BAZ2B-H3K14Ac peptide displacement | Potency, µM (series often up to 114 µM), for the others: at the highest dose activity change, negative = inhibition, usual class: inhibitors | hit rate 4.4% among 360,000 | Q9UIF8; further: potency means the concentration at half of the fitted maximal effect; on the % scale 0 is the no-effect control and ±100 the full control effect; nearly all actives have a fitted effect of over 60% in size
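Inhibition is scored as reduced AlphaScreen emission. The BAZ2B/b-H3(5-23)K14Ac complex (50 nM each) in PBS pH 7.4, 0.01% Tween-20 meets compound (up to 110 uM) for 30 min at RT before bead addition.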
G9a inh – blocks human histone lysine methyltransferase G9a. Potency, µM (doses to about 102 µM), without a hit: at the highest dose activity, negative = inhibition, most hits filed as inhibitors. hit rate 8.8% among 350,000. Q96KQ7. AID 504332. G9a H3K9 monomethylation, AlphaScreen, 2 h; further: potency means the concentration at half of the fitted maximal effect; on the % scale 0 is the no-effect control and ±100 the full control effect; nearly all actives have a fitted effect of over 75% in size
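AlphaScreen read-out: biotin-H3K9 peptide (500 nM) methylation by 20 nM enzyme with 20 uM SAM, 2 h at room temperature after 15 min compound preincubation; anti-monomethyl H3K9 antibody plus donor/acceptor beads, 10 min dark.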
PLK1 PBD block – inhibitors of human PLK1 polo-box domain binding; Plk1 PBD binding of FITC phosphopeptide, fluorescence polarization; Potency, µM, without a hit: max response, negative = inhibition, most hits filed as inhibitors; hit rate 2.8% among 360,000; AID 720504; further: potency means the concentration at half of the fitted maximal effect; series mostly up to about 57 µM; on the % scale 0 is the no-effect control and ±100 the full control effect; nearly all actives have a fitted effect of over 65% in size
Target sequence (P53350 whole entry, looked up, the tested form may be a part): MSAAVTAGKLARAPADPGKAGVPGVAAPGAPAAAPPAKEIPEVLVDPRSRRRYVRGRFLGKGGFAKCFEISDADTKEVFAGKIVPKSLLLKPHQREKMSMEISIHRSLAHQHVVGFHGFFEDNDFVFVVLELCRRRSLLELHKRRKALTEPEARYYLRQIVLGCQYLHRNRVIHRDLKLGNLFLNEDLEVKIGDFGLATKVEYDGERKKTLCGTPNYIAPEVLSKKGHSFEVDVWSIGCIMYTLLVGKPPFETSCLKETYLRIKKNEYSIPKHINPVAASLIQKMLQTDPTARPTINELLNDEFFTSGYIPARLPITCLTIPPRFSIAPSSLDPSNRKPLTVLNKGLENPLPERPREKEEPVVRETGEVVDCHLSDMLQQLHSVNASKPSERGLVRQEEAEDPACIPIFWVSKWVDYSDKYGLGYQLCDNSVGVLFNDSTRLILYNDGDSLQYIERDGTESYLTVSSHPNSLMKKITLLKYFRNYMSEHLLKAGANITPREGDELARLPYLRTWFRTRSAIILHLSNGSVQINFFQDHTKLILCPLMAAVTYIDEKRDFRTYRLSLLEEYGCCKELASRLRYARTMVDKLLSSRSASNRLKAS
HP1b binding inh – HP1-beta chromodomain-methylated histone interaction inhibition; P83916; hit rate 0.56% among 390,000; Potency, µM (titrated, usually from 114 µM), inactives show at the top dose activity change, negative = inhibition, usual class: inhibitors; AlphaScreen HP1-beta / biotin-H3K9me3 peptide binding; further: potency means the concentration at half of the fitted maximal effect; nearly all actives have a fitted effect of over 70% in size
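AlphaScreen: HP1-beta (50 nM) preformed 30 min with biotin-H3(1-18)K9me3 peptide (50 nM) in PBS pH 7.4, 0.01% Tween-20. Compound added for 30 min at RT, then streptavidin donor/nickel chelate acceptor beads (10 ug/mL) for 30 min.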
JMJD2A Tudor inh – blocks the human JMJD2A Tudor domain; O75164; AlphaScreen JMJD2A-Tudor / H3K4me3 peptide binding; Potency, µM (series often up to 114 µM), for inactives: at the highest dose activity change, negative = inhibition, hits mostly inhibitors; hit rate 4.4% among 390,000; further: potency means the concentration at half of the fitted maximal effect; on the % scale 0 is the no-effect control and ±100 the full control effect; nearly all actives have a fitted effect of over 50% in size
Starred values were filed as active, the others as inactive; u = inconclusive; x = no result shown; [ ] = another dose, or the depositor's remark. Unless noted, the call rests on the fitted dose curve; in most records, active means well fitted curve in the direction sought with a large enough effect; inconclusive means small, poorly fitted or top-dose-only effect, or another doubt; inactive means no such curve, though single readings can be large; an effect the other way counts as inactive or inconclusive.

SMILES | PI5P4K alpha inh | BAZ2B inh | G9a inh | PLK1 PBD block | HP1b binding inh | JMJD2A Tudor inh
CC(C)C(=O)Nc1ccc(N2CCN(c3ccc(F)cc3)CC2)cc1 | 2 | -3% | 0% | 1% | 33% | -6%
COc1ccc(OC)c(-n2c(-c3cccc(C)c3)n[nH]c2=S)c1 | u | u | 1.1µM* | u | -24% | u
Cc1cc(-c2n[nH]c(=S)n2/N=C/c2c[nH]c3ccccc23)n[nH]1 | -12 | -22% | 0.79µM* | -4% | 11% | 10µM*
CC1CCCN(CCCOc2ccc(Cl)cc2Br)C1 (stereo unspecified) | 5 | -34% | 10µM* | -8% | u | 22µM*
c1csc(CSc2nc3ccccc3s2)c1 | x | 400% | 313% | u | 180% | 160%
COc1cc(NC(=O)Nc2nnc(N3CCCCCC3)s2)cc(OC)c1 | x | -2% | u | x | 31% | -7%
O=C(O)/C=C/c1cn(-c2ccccc2)nc1-c1ccc(-c2ccc([N+](=O)[O-])cc2)o1 | -60* | 50µM* | 50µM* | u | u | 45µM*
CCOc1ccc(NC(=S)N(CCc2c(C)[nH]c3ccc(C)cc23)Cc2cccnc2)cc1 | 1 | u | u | 7% | -15% | u
O=C(CSc1n[nH]c(-c2cccnc2)n1)Nc1ccc(Br)cc1 | -5 | 2% | 8.9µM* | -15% | 13% | -34%
Cc1nnsc1SCCNC(=O)Nc1ccc(Cl)cc1 | 9 | -19% | -1% | -7% | 45% | -4%
COC(=O)[C@@]1(Cc2ccc(F)cc2)[C@H]2c3cc(C(=O)N(C)C)n(CCSCCO)c3C[C@H]2CN1C(=O)c1ccccc1 | -1 | u | u | -12% | 28% | -30%
O=c1c2ccccc2on1-c1ccccc1 | -2 | x | x | 2% | x | x
COc1ccc(C(C2C(=O)CC(C)(C)CC2=O)C2C(=O)CC(C)(C)CC2=O)cc1COCC(F)(F)F | -22 | -7% | u | 6.7µM* | 58% | 3%
CCN(CC)S(=O)(=O)c1ccc(N2CC(C(=O)Nc3cccc(C(=O)NC4CC4)c3)CC2=O)cc1 (stereo unspecified) | 0 | x | x | -2% | 21% | -12%
CC1=C(C)C(=O)C(C(CCCCCC(=O)O)c2ccccc2)=C(C)C1=O (stereo unspecified) | x | x | -23%[12.7 µM] | x | x | x
CCOC(=O)c1c(N)sc2c1C1CCN2CC1 | -9 | -39% | 79µM* | -5% | -3% | -32%
CCOc1cccc(C2C=C(c3ccc4c(c3)OCO4)NC(c3ccc(F)cc3)N2)c1O (stereo unspecified) | x | x | x | x | -18%[57 µM] | u
CCOc1ccc(OCC(=O)Nc2ccccc2N2CCCC2)cc1 | 17 | u | 50µM* | 1% | -21% | u
CCOc1ccccc1CNCc1c(C(=O)O)c(C)n(Cc2ccc(Cl)cc2)c1C | x | -21% | 9%[59 µM] | x | 9% | -10%
Nc1ccc(CNc2ncn[nH]2)cc1 | -8 | 2% | -11%[59 µM] | 24µM* | -13% | -6%[11.4 µM]
Cc1ccc(CNC(=O)CS(=O)(=O)c2cn(CC(=O)N3CCOCC3)c3ccccc23)cc1 | -2 | 1% | 25µM* | -8% | 36% | -4%
CCOC(=O)c1c(S(=O)(=O)NCc2ccco2)c(C)n(C)c1C | -1 | -20% | 4% | -7% | 14% | -23%
Cc1cc2c(s1)c1cnn(Cc3ccc(-c4ccccc4)cc3)c(=O)c1n2C | x | x | x | x | x | -15%
N#Cc1cccc(NC(=O)N2CCCC3(CCN(S(=O)(=O)c4ccccc4)CC3)C2)c1 | x | x | -5%[12.7 µM] | x | x | x
O=C(CCl)Nc1cccc(S(=O)(=O)N2CCCCCC2)c1 | -9 | -19% | 50µM* | -19% | 28% | -20%
SMILES | PI5P4K alpha inh | BAZ2B inh | G9a inh | PLK1 PBD block | HP1b binding inh | JMJD2A Tudor inh
O=C(NCCc1ccc(Cl)cc1)Nc1ccc(F)cc1 | 2 | -5% | 26% | 24µM* | -16% | -17%[11.4 µM]
CC(=O)Nc1cccc(C(=O)/C=C/c2ccco2)c1 | -13 | -2% | 14µM* | -22% | 6% | -12%
CCCCSc1nc2c(cc1C#N)CCC2 | x | 198% | 4µM* | -9% | 203% | 154%
Clc1cccc(OCCCN2CCCC2)c1Cl | 1 | -31% | u | -13% | u | 20µM*
CC(=O)NC(c1ccccc1)c1nc(-c2csc3ccccc23)cs1 (stereo unspecified) | 18 | x | x | -11% | x | x
CCOc1ccc(NC(=O)C(C)NS(=O)(=O)c2ccc(NC(C)=O)cc2)cc1 (stereo unspecified) | 7 | x | u | 27µM* | 32% | -14%
Cc1ccc(CN2CN(S(=O)(=O)c3cccs3)c3nc4ccccc4nc32)cc1 | 1 | 1% | -3%[2.33 µM] | 0% | 23% | -17%
COc1ccc(C(=O)Nc2nc(-c3cccs3)cs2)cc1 | -2 | -37% | -28%[59 µM] | -2% | 17% | -28%
Oc1ccc(-c2csc(Nc3cccc4ccccc34)n2)cc1O | -55* | 35µM* | 13µM* | 19µM* | u | 40µM*
COC(=O)C(CC(=O)c1ccc(C)cc1)n1cccn1 (stereo unspecified) | 0 | 9% | 15% | -9% | 33% | -8%
CCOc1cccc(C2C=C(c3ccc4c(c3)OCO4)NC(c3ccccc3F)N2)c1O (stereo unspecified) | x | x | x | x | 2%[57 µM] | u
O=S(=O)(c1ccccc1)[C@@]1(c2ccccc2)C[C@@H]2ON=C(c3cccc(-c4ccccc4)c3)[C@@H]2C1 | 5 | 1% | -12%[2.33 µM] | 0% | 22% | -18%
O=C1c2ccccc2C(Nc2ccccc2)N1Cc1ccc2c(c1)OCO2 (stereo unspecified) | -2 | -31% | u | -16% | -5% | -29%
CCCCCc1cc(=O)oc2c(C(CCN3CCCCC3)c3ccc4c(c3)OCO4)c(OC)cc(OC)c12 (stereo unspecified) | 5 | u | -5%[12.7 µM] | -15% | -24% | 45µM*
CC(C)c1ccc(NNC(=O)C2CCC2)cc1 | -1 | -14% | 7.1µM* | -2% | 37% | u
